Data taken from PubChem BioAssay (NCATS).
Inconclusive results are not listed. Active and inactive are the calls of the source. Calls come from the whole dose curve; as a rule, active = well fitted curve in the direction sought with a large enough effect; inconclusive = small, poorly fitted or top-dose-only effect, or another doubt; inactive = no such curve, though single readings can be large; an effect the other way counts as inactive or inconclusive.

Tests used:
[1] = qHTS of pediatric cancer cell lines to identify multiple opportunities for drug repurposing: Primary screen for U-2 OS cells (AID 1347096);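 note: plate controls were DMSO wells for no effect and bortezomib positive control wells for full effect; nearly all actives have a fitted effect of over 50% in size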
Summary of the method: (§1)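 Cells (500-1,000/well) rested 5 h, then received compounds for 48 h; metabolically active cells were measured by CellTiter-Glo luminescence. Final concentrations spanned up to 46 µM (MIPE, 11-point) or 0.59 nM-46 µM (NPC, 8-point) in primary screens, 11-point in follow-ups.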

[2] = qHTS of pediatric cancer cell lines to identify multiple opportunities for drug repurposing: Primary screen for Saos-2 cells (AID 1347097); note: % is set by controls: 0 for no effect and ±100 for the full control effect; nearly all actives have a fitted effect of over 40% in size
Summary of the method: (§2)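 Plated cells (500-1,000 per well, growth media) were allowed to settle for 5 hours, treated with compound dilutions for 48 hours, then lysed with CellTiter-Glo for 15 min at room temperature before luminescence reading.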

[3] = qHTS of pediatric cancer cell lines to identify multiple opportunities for drug repurposing: Primary screen for SK-N-SH cells (AID 1347098);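 note: DMSO served as neutral control and bortezomib at 2.3 µM as positive control; % is set by controls: 0 for no effect and ±100 for the full control effect; nearly all actives have a fitted effect of over 65% in size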
Summary of the method: as §1

[4] = qHTS of pediatric cancer cell lines to identify multiple opportunities for drug repurposing: Primary screen for NB1643 cells (AID 1347099); note: nearly all actives have a fitted effect of over 50% in size; note: potency is the fitted concentration of half-maximal effect;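 for activity change, negative = cytotoxic: plate controls were DMSO neutral control for no effect and bortezomib positive control for full effect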
Summary of the method: as §2

[5] = qHTS of pediatric cancer cell lines to identify multiple opportunities for drug repurposing: Primary screen for LAN-5 cells (AID 1347100);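 note: plate controls were DMSO neutral control for no effect and bortezomib positive control for full effect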
Summary of the method: as §1

[6] = qHTS of pediatric cancer cell lines to identify multiple opportunities for drug repurposing: Primary screen for BT-12 cells (AID 1347101);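 note: plate controls were DMSO for no effect and bortezomib positive control for full effect; nearly all actives have a fitted effect of over 25% in size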
Summary of the method: as §1

[7] = qHTS of pediatric cancer cell lines to identify multiple opportunities for drug repurposing: Primary screen for Rh18 cells (AID 1347102); note: % is set by controls: 0 for no effect and ±100 for the full control effect; nearly all actives have a fitted effect of over 65% in size
Summary of the method: as §1

[8] = qHTS of pediatric cancer cell lines to identify multiple opportunities for drug repurposing: Primary screen for OHS-50 cells (AID 1347103);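 note: plate controls were DMSO neutral control for no effect and bortezomib positive control for full effect; nearly all actives have a fitted effect of over 40% in size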
Summary of the method: as §1

[9] = qHTS of pediatric cancer cell lines to identify multiple opportunities for drug repurposing: Primary screen for RD cells (AID 1347104);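 note: plate controls were DMSO for no effect and bortezomib for full effect; nearly all actives have a fitted effect of over 55% in size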
Summary of the method: as §2

[10] = qHTS of pediatric cancer cell lines to identify multiple opportunities for drug repurposing: Primary screen for MG 63 (6-TG R) cells (AID 1347105); note: % is set by controls: 0 for no effect and ±100 for the full control effect; nearly all actives have a fitted effect of over 50% in size
Summary of the method: as §2

CCCNC(C)C(=O)Nc1c(C)csc1C(=O)OC (stereo not drawn)
inactive: outcome [1] | outcome [2] | outcome [3] | Potency [4] | outcome [5] | outcome [6] | outcome [7] | outcome [8] | outcome [9] | outcome [10]

NC(=O)NC1NC(=O)NC1=O (stereo not drawn)
inactive: outcome [1] | outcome [2] | outcome [3] | Potency [4] | outcome [5] | outcome [6] | outcome [7] | outcome [8] | outcome [9] | outcome [10]

Cc1ccc(C(C)C)c(O)c1
inactive: outcome [1] | outcome [2] | outcome [3] | Potency [4] | outcome [5] | outcome [6] | outcome [7] | outcome [8] | outcome [9] | outcome [10]

O=C(Cn1ccnc1[N+](=O)[O-])NCc1ccccc1
inactive: outcome [1] | outcome [2] | outcome [3] | Potency [4] | outcome [5] | outcome [6] | outcome [7] | outcome [8] | outcome [9] | outcome [10]

CN(C(=O)c1c(O)c2ccccc2n(C)c1=O)c1ccccc1
inactive: outcome [1] | outcome [2] | outcome [3] | Potency [4] | outcome [5] | outcome [6] | outcome [7] | outcome [8] | outcome [9] | outcome [10]

CCCCCCCCCCCCCCCCCCO
inactive: outcome [1] | outcome [2] | outcome [3] | Potency [4] | outcome [5] | outcome [6] | outcome [7] | outcome [8] | outcome [9] | outcome [10]

O=C(O)COC(=O)Cc1ccccc1Nc1c(Cl)cccc1Cl
inactive: outcome [1] | outcome [2] | outcome [3] | Potency [4] | outcome [5] | outcome [6] | outcome [7] | outcome [8] | outcome [9] | outcome [10]

O=c1[nH]cnc2nc[nH]c12
inactive: outcome [1] | outcome [2] | outcome [3] | Potency [4] | outcome [5] | outcome [6] | outcome [7] | outcome [8] | outcome [9] | outcome [10]

Cc1cc(OI)c(C(C)C)cc1-c1cc(C(C)C)c(OI)cc1C
inactive: outcome [1] | outcome [2] | outcome [3] | Potency [4] | outcome [5] | outcome [6] | outcome [7] | outcome [8] | outcome [9] | outcome [10]

COC(=O)c1cccnc1
inactive: outcome [1] | outcome [2] | outcome [3] | Potency [4] | outcome [5] | outcome [6] | outcome [7] | outcome [8] | outcome [9] | outcome [10]

CC1CC(OC(=O)c2ccccc2O)CC(C)(C)C1 (stereo not drawn)
inactive: outcome [1] | outcome [2] | outcome [3] | Potency [4] | outcome [5] | outcome [6] | outcome [7] | outcome [8] | outcome [9] | outcome [10]

CC(=O)[C@@]1(O)CC[C@H]2[C@@H]3C[C@H](C)C4=CC(=O)C=C[C@]4(C)[C@@]3(F)[C@@H](O)C[C@@]21C
inactive: outcome [1] | outcome [2] | outcome [3] | Potency [4] | outcome [5] | outcome [6] | outcome [7] | outcome [8] | outcome [9] | outcome [10]

Cc1c(I)c(=O)n(-c2ccccc2)n1C
inactive: outcome [1] | outcome [2] | outcome [3] | Potency [4] | outcome [5] | outcome [6] | outcome [7] | outcome [8] | outcome [9] | outcome [10]

COc1ccc(Cc2cnc(N)nc2N)cc1OC
inactive: outcome [1] | outcome [2] | outcome [3] | Potency [4] | outcome [5] | outcome [6] | outcome [7] | outcome [8] | outcome [9] | outcome [10]

NS(=O)(=O)c1cc2c(cc1C(F)(F)F)NCNS2(=O)=O
inactive: outcome [1] | outcome [2] | outcome [3] | Potency [4] | outcome [5] | outcome [6] | outcome [7] | outcome [8] | outcome [9] | outcome [10]

CC(=O)OC[C@H]1O[C@@](COC(C)=O)(O[C@H]2O[C@H](COC(C)=O)[C@@H](OC(C)=O)[C@H](OC(C)=O)[C@H]2OC(C)=O)[C@@H](OC(C)=O)[C@@H]1OC(C)=O
inactive: outcome [1] | outcome [2] | outcome [3] | Potency [4] | outcome [5] | outcome [6] | outcome [7] | outcome [8] | outcome [9] | outcome [10]

O[C@@H]1CO[C@H]2[C@@H]1OC[C@@H]2O
inactive: outcome [1] | outcome [2] | outcome [3] | Potency [4] | outcome [5] | outcome [6] | outcome [7] | outcome [8] | outcome [9] | outcome [10]

Cc1ccsc1/C=C/C1=NCCCN1C
inactive: outcome [1] | outcome [2] | outcome [3] | Potency [4] | outcome [5] | outcome [6] | outcome [7] | outcome [8] | outcome [9] | outcome [10]

N[C@@H](Cc1ccc(O)cc1)C(=O)O
inactive: activity change, negative = cytotoxic [1] 16.3% [at 9.22 µM] | activity change, negative = cytotoxic [2] 14.8% [at 9.22 µM] | activity change, negative = cytotoxic [3] 5.3% [at 11.4 µM] | activity change, negative = cytotoxic [4] 17.5% [at 9.22 µM] | activity change, negative = cytotoxic [5] 6.26% [at 9.22 µM] | activity change, negative = cytotoxic [6] 11.7% [at 11.5 µM] | activity change, negative = cytotoxic [7] 18.9% [at 9.22 µM] | activity change, negative = cytotoxic [8] 9.85% [at 11.5 µM] | activity change, negative = cytotoxic [9] 14.4% [at 9.22 µM] | activity change, negative = cytotoxic [10] -16.1% [at 9.22 µM]

CC(C)C[C@@H](N)C(=O)O
active: Potency [4] 1 nM
inactive: outcome [1] | outcome [2] | outcome [3] | outcome [5] | outcome [6] | outcome [7] | outcome [8] | outcome [9] | outcome [10]

Cc1cc(C)c(NC(=O)CN(CC(=O)O)CC(=O)O)c(C)c1Br
inactive: outcome [1] | outcome [2] | outcome [3] | Potency [4] | outcome [5] | outcome [6] | outcome [7] | outcome [8] | outcome [9] | outcome [10]

Cc1c(C(=O)NCCO)[n+](=O)c2ccccc2n1[O-]
inactive: outcome [1] | outcome [2] | outcome [3] | Potency [4] | outcome [5] | outcome [6] | outcome [7] | outcome [8] | outcome [9] | outcome [10]

CC(N)CCCC(C)(C)O (stereo not drawn)
inactive: outcome [1] | outcome [2] | outcome [3] | outcome [5] | outcome [6] | outcome [7] | outcome [8] | outcome [9] | outcome [10]

Cc1ccccc1N=Nc1ccc(N=Nc2c(O)ccc3ccccc23)c(C)c1
inactive: outcome [1] | outcome [2] | outcome [3] | Potency [4] | outcome [5] | outcome [6] | outcome [7] | outcome [8] | outcome [9] | outcome [10]

COc1nccnc1NS(=O)(=O)c1ccc(N)cc1
inactive: outcome [1] | outcome [2] | outcome [3] | outcome [5] | outcome [6] | outcome [7] | outcome [8] | outcome [9] | outcome [10]

CC(=O)N[C@@H](CC(C)C)C(=O)O
inactive: outcome [1] | outcome [2] | outcome [3] | Potency [4] | outcome [5] | outcome [6] | outcome [7] | outcome [8] | outcome [9] | outcome [10]

CCCCCCCC(=O)OCC(COC(=O)CCCCCCC)OC(=O)CCCCCCC
inactive: outcome [1] | outcome [2] | outcome [3] | Potency [4] | outcome [5] | outcome [6] | outcome [7] | outcome [8] | outcome [9] | outcome [10]

Cc1c(Cn2ccnc2)c2ccccc2n1CCC(=O)O
inactive: outcome [1] | outcome [2] | outcome [3] | Potency [4] | outcome [5] | outcome [6] | outcome [7] | outcome [8] | outcome [9] | outcome [10]
